Screens from PubChem BioAssay.
Most compounds without a hit are left out; they make up all but 3.8% or so of the library.
Mdm2-MdmX inh: human Mdm2/MdmX binding inhibition | O15151+Q00987 | SaOS-2 split-luciferase Mdm2/MdmX complementation, luminescence | inhibition, % at 8 µM | hit rate 3% among 330,000;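 active = inhibition of at least 50% at 8 µM in the primary screen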
Bfl-1 A1 inh: inhibitors of the anti-apoptotic protein A1, read as caspase activation; MEF A1-2A-BIM cells, Caspase-Glo 3/7 luminescence, 3 h; percent of clofoctol response, vehicle zero; caspase activation, % (concentration not given with the values); hit rate 0.066% among 330,000;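 active = over half of replicate activation scores above 10%, or exactly half above 10 with the replicate mean above 10; inconclusive = replicate mean below 10 yet half the replicates above 10; inactive = over half of replicates below 10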
NTR1 agonist: NTR1 (human) agonism; hit rate 0.17% among 330,000; P30989; NTR1-U2OS beta-arrestin-GFP spot imaging, agonist mode; AID 493036; activation, % at 20 µM;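 active = activation at or above 40% of the spot to cytoplasm intensity ratio, with at least 20 cells analyzed; inconclusive = wells under 20 cells, flagged as cytotoxic or low count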
Target sequence (P30989 whole entry, looked up): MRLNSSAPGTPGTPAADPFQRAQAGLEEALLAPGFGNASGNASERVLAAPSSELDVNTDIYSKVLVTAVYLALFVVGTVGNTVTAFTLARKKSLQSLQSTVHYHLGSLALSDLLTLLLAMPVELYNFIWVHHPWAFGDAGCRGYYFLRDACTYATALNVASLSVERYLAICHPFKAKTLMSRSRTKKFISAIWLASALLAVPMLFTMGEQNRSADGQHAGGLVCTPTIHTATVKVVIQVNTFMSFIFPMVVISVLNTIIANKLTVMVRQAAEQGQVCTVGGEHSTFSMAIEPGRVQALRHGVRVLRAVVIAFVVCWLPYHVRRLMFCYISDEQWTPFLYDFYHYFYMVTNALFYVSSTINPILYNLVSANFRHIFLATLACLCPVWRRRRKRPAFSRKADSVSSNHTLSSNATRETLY
Beta apoptosis: blocks beta cell apoptosis. INS-1E cytokine-induced death, ATP luminescence, 48 h; percent of positive-control rescue, neutral wells zero. protection from apoptosis, % (no concentration beside the values). hit rate 0.8% among 300,000. AID 435005;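 active = Every replicate reaches about 75%, or at least half do and their mean reaches it too, limit read from the data; inconclusive = At least half of replicates reach the limit but their mean does not; inactive = Under half of replicates reach the limit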;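 note: higher means more ATP so stronger rescue from cytokine killing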
697 NFkB inh: lowers PMA/ionomycin-induced NF-kB signal in 697 B cells; 697 B-cell NF-kB luciferase reporter, 16 h; inhibition, % at 4 µM; hit rate 0.33% among 330,000; in the data active = inhibition above about 35%
Jurkat NFkB inh: inhibitors of the PMA/ionomycin-induced NF-kB reporter in Jurkat cells | inhibition, % at 4 µM | AID 435003 | hit rate 0.53% among 330,000 | PMA/ionomycin-induced NF-kB luciferase reporter, luminescence; in the data active = inhibition above about 50%
Mdm2 MdmX conf: human Mdm2/MdmX binding inhibition, confirmed; shares compounds with Mdm2-MdmX inh; luminescent assay; inhibition, % at 8 µM; hit rate 55% among 10,000; in the data active = inhibition above about 40%
FLuc counter: full-length luciferase inhibition in Mdm2/MdmX counter-screen. shares compounds with Mdm2-MdmX inh. SaOS-2 full-length luciferase counterscreen, luminescence. inhibition, % at 8 µM. hit rate 77% among 6,200;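 active = mean inhibition at 8 µM reaching about 37%, which flags the compound as non-specific, limit read from the data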;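 note: p53-null SaOS-2 cells with luciferase driven by a doxycycline-inducible promoter; compound on cells about two nights before reading with doxycycline added after day one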
Hits are given with their value; i = inactive; ? = inconclusive; nt = no result shown.

SMILES | Mdm2-MdmX inh | Bfl-1 A1 inh | NTR1 agonist | Beta apoptosis | 697 NFkB inh | Jurkat NFkB inh | Mdm2 MdmX conf | others
Cc1cccn2c(=O)c3cc(C(=O)NC4CCCC4)c(=N)n(Cc4ccc(F)cc4)c3nc12 | i | i | i | i | i | i | nt
CCc1ccc2nc(N=C(N)N)nc(C)c2c1 | 58.8 | i | i | i | i | i | 42.0 | FLuc counter=81.8
CC(=C/c1ccccc1)/C=N/n1c(-c2ccncc2)n[nH]c1=S | 74 | i | i | i | i | i | 78 | FLuc counter=53
Nc1nonc1-n1nnc(C(=O)N/N=C/c2ccc(OCc3ccccc3)cc2)c1CNc1ccccc1 | 77 | i | i | i | i | i | i
Cc1ccc(S(=O)(=O)N2CCN(C(=O)COC(=O)C3(C)CC3(Cl)Cl)CC2)c(C)c1 (centres undefined) | i | i | i | i | i | i | nt
COc1ccccc1Nc1c2ccccc2nc2ccccc12 | 53 | i | i | i | i | i | 48 | FLuc counter=69
Cc1ccc(SC[C@H](C)CN2CC[C@H](C(C)(C)C)CCC2=O)cc1 | i | i | i | i | i | i | nt
Cc1ccc(S(=O)(=O)Nc2cccc3cccnc23)c([N+](=O)[O-])c1 | 100 | i | i | i | i | i | 75 | FLuc counter=54
CC(Oc1ccc(Br)cc1)C(=O)NCC(c1cccs1)N1CCOCC1 (centres undefined) | i | i | i | i | i | i | nt
CC1Cc2ccccc2N1C(=O)COC(=O)c1ccc(Cl)c(S(=O)(=O)N2CCOCC2)c1 (centres undefined) | i | i | i | i | i | i | nt
CCN(CC)CCCCCCCCOC(=O)c1cc(OC)c(OC)c(OC)c1 | 50.2 | i | i | i | i | i | i
CCCSc1nsc(NC(=O)Nc2ccc(F)cc2F)n1 | 87.4 | i | i | 105.6 | i | i | 59.0 | FLuc counter=71.3
O=[N+]([O-])c1ccc(-c2ccc(/C=N/Nc3nc(NCc4ccccc4)nc(N4CCOCC4)n3)o2)cc1 | 100.3 | i | i | i | i | i | 89.7 | FLuc counter=54.0
CC(OC(=O)CN1C(=O)C2CC=CCC2C1=O)C(=O)Nc1ccc(F)cc1Cl (centres undefined) | i | i | i | i | i | i | nt
CC1(c2ccccc2Cl)NC(=O)N(CC(=O)N2c3ccccc3NC(=O)C2(C)C)C1=O (centres undefined) | i | i | i | i | i | i | nt
CCNc1nc(NC(C)C)nc(Oc2ccc(OCCOc3ccccc3)nn2)n1 | 51 | i | i | i | i | i | i
O=C(O)c1ccc(S(=O)(=O)/N=C2\C=C(Nc3ccccc3F)C(=O)c3ccccc32)cc1 | 72 | i | i | 99 | i | i | 65 | FLuc counter=i
COc1ccccc1C(=O)Nc1c(C(=O)N(CCN(C)C)Cc2ccco2)oc2ccccc12 | 62.3 | i | i | i | i | i | i
CN(CC(=O)Nc1ccccc1Cl)C(=O)COC(=O)c1nc(Cl)c(Cl)c(Cl)c1Cl | 78 | i | i | i | i | i | 41 | FLuc counter=i
Fc1ccc(-c2nn(-c3ccccc3)cc2CNCc2ccccc2)cc1 | i | ? | i | i | i | i | nt
O=C(NCCC(=O)N(Cc1ccco1)Cc1cccs1)c1ccc([N+](=O)[O-])cc1 | i | nt | i | nt | i | i | nt
CCC(C(=O)Nc1c2c(nn1C(C)(C)C)CS(=O)(=O)C2)c1ccccc1 (centres undefined) | i | i | i | i | i | i | nt
COc1cccc(NC(=S)N2CCN(C(c3ccccc3)c3ccccc3)CC2)c1 | 79 | i | i | i | i | i | 42 | FLuc counter=68
Cc1cc(C)n(-c2nc3nonc3nc2Nc2cccc(C)c2C)n1 | 51 | i | i | i | i | i | i
CCOC(=O)c1cnc(-n2nc(C)cc2C)nc1Nc1ccc(OC)cc1 | i | i | i | i | i | i | nt
SMILES | Mdm2-MdmX inh | Bfl-1 A1 inh | NTR1 agonist | Beta apoptosis | 697 NFkB inh | Jurkat NFkB inh | Mdm2 MdmX conf | others
CC(=O)Nc1cccc(-n2c(=O)n(Cc3ccccc3)c(=O)c3[nH]cnc32)c1 | i | i | i | i | i | i | nt
Cc1ccc(CN(C)C(=O)c2ccccc2NC(=O)c2ccccc2)o1 | i | nt | i | nt | i | i | nt
COc1cc(/C=C2\SC(N)=NC2=O)cc(OC)c1 | 50.8 | i | i | i | i | i | i
Cc1ccc2oc(Nc3nc(-c4ccccc4)cc(=O)[nH]3)nc2c1 | 96.7 | nt | i | nt | i | i | i
COCCN(CC(=O)Nc1cccc(C)c1C)C(=O)Cn1c(=O)cnc2ccccc21 | i | i | i | i | i | i | nt
Cc1ccc(C)c(-c2cc(C(=O)Nc3sc(C)c(C)c3C(N)=O)c3ccccc3n2)c1 | 50.7 | i | i | i | i | i | i
Cc1ccc(S(=O)(=O)N2CCOCC2)cc1C(=O)N1CCC(Cc2ccccc2)CC1 | i | i | i | i | i | i | nt
CC(C)COCc1ccc(O)c2ncccc12 | 59 | i | i | 89 | i | i | 44 | FLuc counter=52
Cc1ccc(S(=O)(=O)NCC(=O)N2CCN(S(=O)(=O)c3ccc(Cl)cc3)CC2)cc1C | i | i | i | i | i | i | nt
CCN(CC)CCCNC(=O)c1cc2c(-c3ccc(Cl)cc3)nn(C)c2s1 | 64 | i | i | i | i | i | i
COCCC(=O)N1CCC(Oc2ccc(C(=O)NCCc3cn[nH]c3)cc2)CC1 | i | i | i | i | i | i | nt
CC(C)(C)C(=O)O/N=C(\N)Cc1ccc(-c2csnn2)cc1 | 77 | i | i | i | i | i | i
COc1ccc(S(=O)(=O)Nc2ccc3c(c2)C(=O)N([C@H](C)CO)C[C@H](C)[C@@H](CN(C)C(=O)NC(C)C)O3)cc1 | i | i | i | i | i | i | nt
O=C(NCc1cccnc1)/C(=C/c1ccc(-c2ccc(Cl)cc2)o1)S(=O)(=O)c1ccccc1 | 81.7 | i | i | 103.7 | i | i | 100.2 | FLuc counter=51.7
COc1ccc(C2=NN(CCC(=O)NCC3CCCO3)C(=O)CC2)cc1 (centres undefined) | i | i | i | i | i | i | nt
CN1CCN(CCCNC(=O)c2cc3c(-c4ccc(Cl)cc4)nn(C)c3s2)CC1 | 68 | nt | i | nt | i | i | i
COc1ccc2[nH]c3c(c2c1)CCN1C(=O)C(CC(=O)NC/C=C(\C)CCC=C(C)C)C[C@H](C(=O)N(C(C)C)C(C)C)[C@@]31C (some centres undefined) | 84.0 | nt | i | nt | i | nt | i
N=c1n(CCN2CCCCC2)c2ccccc2n1CC(=O)c1cccc([N+](=O)[O-])c1 | 73 | i | i | i | i | i | i
CC(=NCCc1c(C)[nH]c2ccc(OCc3ccccc3)cc12)C1=C(O)CC(c2ccccc2)CC1=O (centres undefined) | i | i | i | i | i | i | nt
CCN(CC)S(=O)(=O)c1ccc(NC(=O)c2cc(-c3cccs3)nc3ccccc23)cc1 | 50 | i | i | i | i | i | i
O=C(COC(=O)c1ccc(F)c([N+](=O)[O-])c1)NC(=O)NCc1ccccc1 | 73.1 | i | i | i | i | i | i
CCN(C[C@H]1N[C@@](CC)(C(=O)OC)[C@H]2C(=O)N(C)C(=O)[C@@H]12)S(=O)(=O)c1ccc(F)cc1 | i | i | i | i | i | i | nt
CC(C)CNC(=O)CSc1nc2nn(-c3ccccc3)c(=O)c-2c2n1CCCCC2 | i | i | i | i | i | i | nt
COc1ccc(CCNc2c3ccccc3nc3ccccc23)cc1OC | 50 | i | i | 77 | i | i | i
COC(=O)c1cc(=O)n(Cc2ccc3c(c2)OCO3)c(=Nc2ccc(F)c(Cl)c2)s1 | 61.8 | i | i | i | i | i | i | FLuc counter=102.5
